This note sets out measurements from publication PMC12820563, “FoxP3 forms a head-to-head dimer in vivo and stabilizes its multimerization on adjacent microsatellites”.

The full ranking holds about 16,000 sequences; the median of “rpm ratio (pull-down/input)” is about 0.5, and the highest 2% start at about 5.5. The full list was thinned out, with the highest values kept by preference.

This assay deals with T1, MBP-FoxP3dN (Mus musculus, UniProt Q99JB6 188-423).
T1 sequence: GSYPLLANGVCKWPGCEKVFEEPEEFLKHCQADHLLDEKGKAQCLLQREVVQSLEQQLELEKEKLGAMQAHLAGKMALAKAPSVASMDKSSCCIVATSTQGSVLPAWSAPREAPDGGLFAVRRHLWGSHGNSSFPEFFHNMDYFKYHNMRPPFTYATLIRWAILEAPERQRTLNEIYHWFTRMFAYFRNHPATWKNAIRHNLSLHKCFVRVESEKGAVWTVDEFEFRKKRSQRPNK
Briefly: PD-seq (MBP pull-down with sequencing); 20 mM Tris-HCl pH 7.5, 100 mM NaCl, 1.5 mM MgCl2, 0.4 uM protein, 0.1 uM dsDNA library, 30 min, room temperature, amylose pull-down; high values mean tight binding. To be noted: protein: recombinant; tags: His6-MBP; chain copies: 2; dsDNA, one strand shown. Summed up:
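Mouse FoxP3 or FoxP1 fragment lacking the N-terminus, His6-MBP-tagged and expressed in E. coli, was incubated at 0.4 µM with 0.1 µM Klenow-filled degenerate double-stranded DNA library for 30 min at room temperature in Tris pH 7.5 buffer with NaCl and MgCl2. Complexes captured on amylose resin were washed three times and their DNA sequenced on Illumina. Binding is reads-per-million enrichment of pull-down over input, replicates pooled.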
Turning to “GATGATTGTTCTCCCAGCTGATGAATTATGTGTTTCGAGTAAACAAATTTTCCTAATCTTTCTGTTCAAGCGCCATCTAC”, the binding signal was 4.42 RPM ratio (pull-down/input). Consider “GATGATTGTTCTCCCAGCTGATGAATTATGTCTTTCGAGTAAACAAATTTTCCTAATCTTTCTGTTCAAGCGCCATCTAC”, for which the binding signal is 1.78 RPM ratio (pull-down/input). As to “GATGATTGTTCTCCCAGCTGATGAATTATGTTGGTCGAGTAAACAAATTTTCCTAATCTTTCTGTTCAAGCGCCATCTAC”, the binding signal was 6.57 RPM ratio (pull-down/input).

Regarding “GATGATTGTTCTCCCAGCTGATGAATTATGATGATCGAGTAAACAAATTTTCCTAATCTTTCTGTTCAAGCGCCATCTAC”, the binding signal is 1.63 RPM ratio (pull-down/input). As for “GATGATTGTTCTCCCAGCTGATGAATTATGTTCATCGAGTAAACAAATTTTCCTAATCTTTCTGTTCAAGCGCCATCTAC”, the figure is 1.09 RPM ratio (pull-down/input); as for “GATGATTGTTCTCCCAGCTGATGAATTATGTTGTTCGAGTAAACAAATTTTCCTAATCTTTCTGTTCAAGCGCCATCTAC”, 7.62 RPM ratio (pull-down/input); as for “GATGATTGTTCTCCCAGCTGATGAATTATGTTCTTCGAGTAAACAAATTTTCCTAATCTTTCTGTTCAAGCGCCATCTAC”, 1.3 RPM ratio (pull-down/input). Turning to “GATGATTGTTCTCCCAGCTGATGAATTATGTTGATCGAGTAAACAAATTTTCCTAATCTTTCTGTTCAAGCGCCATCTAC”, the binding signal is 7.26 RPM ratio (pull-down/input). As for “GATGATTGTTCTCCCAGCTGATGAATTTGTGTTGTCGAGTAAACAAATTTTCCTAATCTTTCTGTTCAAGCGCCATCTAC”, the figure is 6.27 RPM ratio (pull-down/input); as for “GATGATTGTTCTCCCAGCTGATGAATTTTACTCATCGAGTAAACAAATTTTCCTAATCTTTCTGTTCAAGCGCCATCTAC”, 0.402 RPM ratio (pull-down/input). As for “GATGATTGTTCTCCCAGCTGATGAATTGTACTATTCGAGTAAACAAATTTTCCTAATCTTTCTGTTCAAGCGCCATCTAC”, the figure is 0.669 RPM ratio (pull-down/input).

Consider “GATGATTGTTCTCCCAGCTGATGAATTTGTAAAATCGAGTAAACAAATTTTCCTAATCTTTCTGTTCAAGCGCCATCTAC”, for which the binding signal was 0.357 RPM ratio (pull-down/input). “GATGATTGTTCTCCCAGCTGATGAATTGTTTTGCTCGAGTAAACAAATTTTCCTAATCTTTCTGTTCAAGCGCCATCTAC”: the binding signal is 3.65 RPM ratio (pull-down/input).

For the sequence “GATGATTGTTCTCCCAGCTGATGAATTGAATCCTTCGAGTAAACAAATTTTCCTAATCTTTCTGTTCAAGCGCCATCTAC”, the binding signal was 0.33 RPM ratio (pull-down/input). Take “GATGATTGTTCTCCCAGCTGATGAATTTTTTGAGTCGAGTAAACAAATTTTCCTAATCTTTCTGTTCAAGCGCCATCTAC”: the binding signal was 0.237 RPM ratio (pull-down/input). Turning to “GATGATTGTTCTCCCAGCTGATGAATTTCAACGATCGAGTAAACAAATTTTCCTAATCTTTCTGTTCAAGCGCCATCTAC”, the binding signal is 0.284 RPM ratio (pull-down/input). On to “GATGATTGTTCTCCCAGCTGATGAATTGCTCAAATCGAGTAAACAAATTTTCCTAATCTTTCTGTTCAAGCGCCATCTAC”, for which the binding signal is 0.408 RPM ratio (pull-down/input).

Turning to “GATGATTGTTCTCCCAGCTGATGAATTTTCGCACTCGAGTAAACAAATTTTCCTAATCTTTCTGTTCAAGCGCCATCTAC”, the binding signal was 0.504 RPM ratio (pull-down/input). Regarding “GATGATTGTTCTCCCAGCTGATGAATTTCGCTTGTCGAGTAAACAAATTTTCCTAATCTTTCTGTTCAAGCGCCATCTAC”, the binding signal was 3.29 RPM ratio (pull-down/input).

“GATGATTGTTCTCCCAGCTGATGAATTGTTATCCTCGAGTAAACAAATTTTCCTAATCTTTCTGTTCAAGCGCCATCTAC”: the binding signal was 2.64 RPM ratio (pull-down/input). To “GATGATTGTTCTCCCAGCTGATGAATTATGAAACTCGAGTAAACAAATTTTCCTAATCTTTCTGTTCAAGCGCCATCTAC” belongs 0.828 RPM ratio (pull-down/input). In the case of “GATGATTGTTCTCCCAGCTGATGAATTCTGCGGGTCGAGTAAACAAATTTTCCTAATCTTTCTGTTCAAGCGCCATCTAC”, the binding signal was 0.928 RPM ratio (pull-down/input). As for “GATGATTGTTCTCCCAGCTGATGAATTTATTTGCTCGAGTAAACAAATTTTCCTAATCTTTCTGTTCAAGCGCCATCTAC”, the binding signal is 6.11 RPM ratio (pull-down/input). With “GATGATTGTTCTCCCAGCTGATGAATTATATCTGTCGAGTAAACAAATTTTCCTAATCTTTCTGTTCAAGCGCCATCTAC”, the binding signal was 0.544 RPM ratio (pull-down/input). Take “GATGATTGTTCTCCCAGCTGATGAATTGGTTGGTTCGAGTAAACAAATTTTCCTAATCTTTCTGTTCAAGCGCCATCTAC”: the binding signal was 3.77 RPM ratio (pull-down/input). To “GATGATTGTTCTCCCAGCTGATGAATTTTGCGTGTCGAGTAAACAAATTTTCCTAATCTTTCTGTTCAAGCGCCATCTAC” belongs 5.56 RPM ratio (pull-down/input). On to “GATGATTGTTCTCCCAGCTGATGAATTGTAAAGATCGAGTAAACAAATTTTCCTAATCTTTCTGTTCAAGCGCCATCTAC”, for which the binding signal was 0.29 RPM ratio (pull-down/input). For the sequence “GATGATTGTTCTCCCAGCTGATGAATTTGGTTGGTCGAGTAAACAAATTTTCCTAATCTTTCTGTTCAAGCGCCATCTAC”, the binding signal is 2.96 RPM ratio (pull-down/input). Take “GATGATTGTTCTCCCAGCTGATGAATTTTTTTTATCGAGTAAACAAATTTTCCTAATCTTTCTGTTCAAGCGCCATCTAC”: the binding signal was 0.295 RPM ratio (pull-down/input). In the case of “GATGATTGTTCTCCCAGCTGATGAATTTTGTTGCTCGAGTAAACAAATTTTCCTAATCTTTCTGTTCAAGCGCCATCTAC”, the binding signal was 5.63 RPM ratio (pull-down/input). As for “GATGATTGTTCTCCCAGCTGATGAATTATTAGGTTCGAGTAAACAAATTTTCCTAATCTTTCTGTTCAAGCGCCATCTAC”, the binding signal is 0.47 RPM ratio (pull-down/input). As to “GATGATTGTTCTCCCAGCTGATGAATTTTTCGCCTCGAGTAAACAAATTTTCCTAATCTTTCTGTTCAAGCGCCATCTAC”, the binding signal is 0.467 RPM ratio (pull-down/input). Take “GATGATTGTTCTCCCAGCTGATGAATTACTGCATTCGAGTAAACAAATTTTCCTAATCTTTCTGTTCAAGCGCCATCTAC”: the binding signal was 6.01 RPM ratio (pull-down/input).

Regarding “GATGATTGTTCTCCCAGCTGATGAATTCTTCTCATCGAGTAAACAAATTTTCCTAATCTTTCTGTTCAAGCGCCATCTAC”, the binding signal was 0.242 RPM ratio (pull-down/input).
